Assay results from ChEMBL document CHEMBL4513216, “Probing the Open Global Health Chemical Diversity Library for Multistage-Active Starting Points for Next-Generation Antimalarials” (ACS Infect Dis, 2020).
About 8,600 (12%) of roughly 69,000 compounds showed an effect of 50% or more. The sample as a whole holds a higher share of strong results than the screen did.

system: Plasmodium berghei; assay: Screen against P. berghei liver stage (PbLuc), transformed with Luciferase, at 10uM; assay type: functional, HepG2; conditions: tested at 10 uM

Compound	INHIBITION
CN(C)S(=O)(=O)N1CCCC(c2cccc(Cc3ccccc3)n2)C1 (configuration not stated)	84%
Cc1nnc([C@@]23CCO[C@@H]2CCN(S(=O)(=O)c2cccnc2)C3)o1	-1.36%
CNc1nc(CNC(=O)Nc2cccc(OC)c2)cs1	23.5%
CCN(Cc1nc(COC)no1)C(=O)CCn1c(C)cc2ccccc21	36.7%
Cc1csc(CN2CC[C@@](O)(C3CCOCC3)[C@H](C)C2)n1	9.55%
CC(Nc1ccc(F)cc1)c1nnnn1-c1ccccc1 (configuration not stated)	81.7%
CCN(C(=O)Nc1nccs1)C(C)c1cccc(O)c1 (configuration not stated)	71.3%
Fc1ccc(-c2nc(CNC3CCc4ncnn4C3)cs2)cc1 (configuration not stated)	48.8%
CC(C(=O)N1CCCCC1)N1CCN(c2nccs2)CC1 (configuration not stated)	41.3%
CCOc1ncccc1C(=O)NC1CCCN(c2ncccn2)C1 (configuration not stated)	-39.7%
CC1N(c2cnn(C)c2)C(=O)COC12CCN(CC1CC1)CC2 (configuration not stated)	-5.25%
COCc1cc(N2CCN(C3CCCCC3)CC2)n2nccc2n1	-9.29%
COc1cc(C)sc1C(=O)NCCNc1ccccc1	43.1%
Cc1ccc([C@]2(O)CC[C@H]3CN(Cc4ccncc4)C[C@H]32)nc1	66.4%
COC(C)C(=O)NS(=O)(=O)c1ccc(F)c(C(F)(F)F)c1 (configuration not stated)	19.5%
COCCN1CCCC2(CCN(c3ncc(Cl)cc3Cl)C2)C1=O (configuration not stated)	-5.8%
Cc1cc(C)n(CC2CCCCN2CC(=O)Nc2nccs2)n1 (configuration not stated)	77.6%
Cc1noc(C)c1CN1CC[C@H]2OCC[C@@]2(C(=O)N2CCOCC2)C1	47.4%
Cc1cc(C)n(-c2ccc(CNCc3cccc(C#N)c3)cn2)n1	-12.63%
CCCC1c2cccn2CCN1C(=O)Cn1cnc2sc(C)cc2c1=O (configuration not stated)	11.35%
COCC(=O)Nc1nnc2n(Cc3cccc(OC)c3)[nH]c(C)c1-2	-14.8%
CN(Cc1ccco1)Cc1cncc2c1CCN(Cc1ccoc1)C2	38.5%

Compound	INHIBITION
CNCc1ccc(OCc2ccc3c(c2)OCCO3)cc1	-0.621%
CC(=O)N1CCc2c(nc(N(C)C)nc2N(C)CC2CCCO2)C1 (configuration not stated)	41.4%
Cc1cc(C2CCC2)nc(N2CCC3(CCCNC3=O)C2)n1 (configuration not stated)	42.5%
CCOc1ccc(Cl)cc1NC(=O)N1CCC(n2cncn2)CC1	47%
COc1ccc(Cl)cc1CC(=O)N1CCN(CCO)CC1	38.1%
COc1cc(-c2nc(N)n[nH]2)cc(OC)c1OC	20.4%
Cc1cc(F)ccc1CN1CCCC(O)(CN2CCCC2)C1 (configuration not stated)	55%
COC(=O)CN(CC1CCOC1)C1CC1 (configuration not stated)	50.5%
COCCC(=O)N(C)CCC1=CCN(C)CC1	-6.274%
O=C(Nc1cnc(N2CCOCC2)nc1)c1ccc(C(F)(F)F)cc1	77.9%
N#Cc1cnc2ccccc2c1N1CCN(C(=O)C2CCC2)CC1	90.6%
COc1ccc(CN2CCC(c3nnc(-c4scnc4C)o3)CC2)cc1	54.5%
Cc1ccc(F)c2c1N(C(=O)Cc1c(C)nn(C)c1C)CCC2	-19.1%
Cc1ccc(C(C)N(C)Cc2nc3c(cnn3C)c(=O)[nH]2)c(C)c1 (configuration not stated)	8.315%
CCOC(=O)CN1C(=O)CN(S(C)(=O)=O)CCC(OC)c2ccccc21 (configuration not stated)	54.8%
CN1CCN(c2ccc(Br)cc2NC(=O)c2ccco2)CC1	46.3%
Cc1ccnn1CCNC(=O)C1CCN(S(=O)(=O)c2ccc(F)cc2)C1 (configuration not stated)	41.2%
O=C(c1ccncc1)N1C[C@H]2CC[C@@H](C1)N(S(=O)(=O)c1cccnc1)C2	-66.4%
CCS(=O)(=O)NCC(Cc1cccc(F)c1)N1CCNC1=O (configuration not stated)	23.1%
Fc1ccc(F)c(CN2CCC(c3cnccn3)CC2)c1	34.1%
Cc1nc(CCNC(=O)Nc2cc(C(F)(F)F)c[nH]c2=O)cs1	19.7%
CC(C)c1ccc(CNC(C)c2ccc(S(C)(=O)=O)cc2)cc1 (configuration not stated)	6.39%

Compound	INHIBITION
CN(C)C(=O)N1CCN(C(=O)c2ccc(Cl)cc2)CC2(CNC(=O)C2)C1 (configuration not stated)	21.7%
O=C(CCn1cccn1)N1C[C@H]2CC[C@@H](C1)N(Cc1ccccn1)C2=O	8.47%
COc1ccccc1OCCCc1cccc(C#N)n1	-34.1%
COc1ccc(C(=O)n2nc(C)c(C)c2C)cc1	30.7%
COCCOCCNC(=O)N1CCc2c(F)ccc(F)c2C1	5.38%
O=C(c1nnn(-c2ccccc2)n1)N(CCO)CCO	-7.77%
Cc1cnn(CC(C)NCc2ccc(OCc3cscn3)cc2)c1 (configuration not stated)	-11.4%
c1ccc(NCCn2cc(C3CCCNC3)nn2)cc1 (configuration not stated)	56.6%
CCOc1ccccc1CC(=O)N1C[C@@H](C(=O)O)[C@H](c2ccncc2)C1	-5.32%
CN1CCN(C(=O)c2n[nH]c3c2CN(C2CCOC2)CC3)CC1 (configuration not stated)	22.3%
CN(C)[C@H]1CCCCN(C(=O)COCc2nc3cc(F)ccc3[nH]2)C1	51.3%
CNC(=O)Cc1ccc(NC(=O)NC2(c3cccc(F)c3)CC2)cc1	9%
Cc1cccc(N2CCc3ncnc(C4CC4)c3CC2)n1	-11.6%
Cc1noc(CN(C)c2ccccc2)n1	29.8%
O=C1NCCCCC1Sc1ccc(F)c(F)c1 (configuration not stated)	25.2%
c1cc2c(cc1C1(CNC3=NCCN3)CCCC1)OCCO2	27.6%
CNc1nc(CNC(=O)Nc2ccc(OC)cc2C)cs1	21.5%
CCS(=O)(=O)NCc1nc(C)cc(N2CCCC2)n1	25.1%
N[C@@H]1CCCN(C(=O)Cc2c[nH]c3ccccc23)[C@H]1c1ccccc1F	32.5%
CC(C)c1nc(C2CCCN(C(=O)CCn3cncn3)C2)no1 (configuration not stated)	31.2%
CCc1cc(NCc2cc(CC(C)C)on2)n2nccc2n1	26.8%
CCC(C)(C)NC(=O)C[S+]([O-])Cc1csc(C2CCCC2)n1 (configuration not stated)	63.8%

Compound	INHIBITION
Cc1nc2c(c(N[C@H](C(N)=O)C(C)C)n1)Cc1ccccc1OC2	-19.8%
Cc1cnn(CC2CCCN2Cc2cc(C)on2)c1 (configuration not stated)	4.585%
Cc1ncc(CN2CCOC(c3ccc(-c4cc[nH]n4)cn3)C2)s1 (configuration not stated)	19.6%
CCOC(=O)C1(Cc2cccc(OC)c2)CCN(Cc2ncc[nH]2)CC1	57.6%
CN1CCN(C[C@@H]2OC[C@H]3CN(Cc4ccsc4)CC[C@H]32)CC1	-13.3%
CCOC(=O)[C@]12CCCN(Cc3ccsc3)C[C@H]1CN(CCOC)C2	-74.6%
Cc1cccc(Nc2cc(C)nc(C3CCCCN3CC(N)=O)n2)n1 (configuration not stated)	18.9%
COCC1CC2(CCN(Cc3nc(C)cs3)CC2)CO1 (configuration not stated)	14.9%
c1cnc2[nH]c(C3CCCC3)c(CN3CCCCC3)c2c1	-2.11%
CN(Cc1cccc(OCCO)c1)Cc1cccc2ncccc12	76.6%
Cc1ccc(N2CC[C@H](OCC3CC3)[C@@H]2Cc2ccncc2)nn1	27.5%
O=C1N(CC2CCC2)CCCC12CCN(S(=O)(=O)c1cccnc1)C2 (configuration not stated)	-21.8%
CN(C)Cc1cn(CC2CCCN(c3nccc4occc34)C2)nn1 (configuration not stated)	34.9%
c1csc(CCC2CCCCN2Cc2noc(C3CC3)n2)c1 (configuration not stated)	34.9%
Cc1cn2c(=O)c(-c3ccnc(N[C@@H](C)CO)n3)cnc2s1	27.8%
Cc1c(C(=O)NC2=NCCS2)cnn1-c1ccc(Br)cc1	-156%
Cc1noc(C(C)C)c1C(=O)NCCC(=O)N1CCCCC1	-18%
O=C(Cn1ccnc1)N1C[C@@H]2CC[C@H](Oc3ccc(Cl)cc3)[C@@H]2C1	56%
CC1CCCN(Cc2c(C3CC3)[nH]c3ncccc23)C1 (configuration not stated)	19.6%
CCN(Cc1ccc2c(c1)OCCO2)C(=O)NCCc1cnn(C)c1	8.15%
Nc1cc(-c2cc(O)cc(C(=O)O)c2)c2cc[nH]c2n1	35.4%
CC(C)c1ncc2c(n1)CN(CCCc1nc3ccccc3o1)CC2	40.9%

Compound	INHIBITION
Cc1cccc(CN2C(=O)CCC23CCN(Cc2cccn2C)CC3)n1	24.9%
C[C@]1(O)CN(Cc2ncc[nH]2)CC[C@@H]1Oc1cccc(F)c1	61.9%
Cc1cccc(NC(=O)c2cnc(C3CCCNC3)cn2)n1 (configuration not stated)	10.4%
CC(=O)NCCn1ccnc1-c1cccc(C(C)N(C)C)c1 (configuration not stated)	30.3%
Cc1occc(=O)c1OCc1noc(C(=O)NCC(C)C)n1	26.9%
CCS(=O)(=O)c1ccc2oc([C@H]3CCN(Cc4ccccc4)C3)nc2c1	-81.2%
NCC1(c2cccc(Br)c2)CCOCC1	-51.5%
Cc1nc2n(n1)CC(Nc1cc(C(F)(F)F)nc3ncnn13)CC2 (configuration not stated)	-29.2%
COc1ccc(CCCC(=O)N2C[C@H](C3CC3)[C@@H](N(C)C)C2)cc1	6.28%
O=C(O)c1ccccc1-c1ccc(CN2CC(O)C2)cc1	-13.7%
Cc1ccccc1S(=O)(=O)N1CCC(c2[nH]ncc2C)C1 (configuration not stated)	11.1%
Cc1nc(C(=O)N2CCOCC2)cc(N2CCC(C(N)=O)CC2)n1	56.1%
CCS(=O)(=O)N1C[C@@H](OCc2ccccn2)[C@@H]2OCCC[C@@H]21	16.6%
N#Cc1ccccc1OCCN1CCCCC1C(=O)N1CCOCC1 (configuration not stated)	47.1%
COCC1CN(C(=O)c2ccoc2)Cc2cnn(CC3CCOCC3)c21 (configuration not stated)	51.4%
Cc1cc(NC(=O)CN2CCCC2c2noc(C(C)C)n2)no1 (configuration not stated)	50.3%
O=C1NCC2(CCC(C(=O)N3CCCC(O)C3)CC2)Oc2ccccc21 (configuration not stated)	8.72%
Cc1nc[nH]c1CN1CCc2nc3scc(C)c3c(=O)n2CC1	26.8%
Cc1noc([C@]23COC[C@H]2CN(C(=O)COC2CCCC2)C3)n1	-5.89%
